Compounds with a hit are over-represented: about 3.5% of the library has one in this group of screens.
Mtb UGM inh: Mtb UDP-galactopyranose mutase inhibition; purified UGM, fluorescence polarization probe displacement; inhibition, % at 10 µM; 320,000 tested, 0.06% active; in the data active = inhibition above about 10%, passing the limit was not always enough; inconclusive = no clear call, values can overlap the other calls
Mtb bLac sens: beta-lactam sensitization of Mtb H37Rv; 330,000 tested, 0.27% active; inhibition, % at 25 µM; M. tuberculosis H37Rv growth with meropenem, percent inhibition; call rule not given here;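 note: growth measured after seven days incubation then overnight dye step; 0% = bacteria only wells and 100% = bacteria with antibiotic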
GDH-TPI counter-1: inhibits GDH-TPI coupling enzymes, artifact for Mtb FBA screen; GDH-TPI coupled enzyme counterscreen, NADH absorbance; inhibition, % at 4.8 µM; 360,000 tested, 1.2% active; AID 588335; in the data active = inhibition above about 30%;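 note: 0% = DMSO wells and 100% = wells lacking the enzyme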
FBA Mtb inh: Mtb fructose-bisphosphate aldolase inhibition. purified M. tuberculosis FBA, fluorescence read-out. inhibition, % at 1 µM. P9WQA3. 360,000 tested, 2.3% active;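 note: 0% = vehicle and 100% = reference inhibitor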
Rv3671c inh: inhibits the M. tuberculosis serine protease Rv3671c; P9WHR9; AID 2606; inhibition, % at 5.96 µM; 320,000 tested, 0.048% active; in the data active = inhibition above about 38%;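 note: extracellular domain of Rv3671c used as enzyme; 0% = enzyme with DMSO and 100% = no enzyme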
Target sequence (P9WHR9 whole entry, looked up, the tested form may be a part): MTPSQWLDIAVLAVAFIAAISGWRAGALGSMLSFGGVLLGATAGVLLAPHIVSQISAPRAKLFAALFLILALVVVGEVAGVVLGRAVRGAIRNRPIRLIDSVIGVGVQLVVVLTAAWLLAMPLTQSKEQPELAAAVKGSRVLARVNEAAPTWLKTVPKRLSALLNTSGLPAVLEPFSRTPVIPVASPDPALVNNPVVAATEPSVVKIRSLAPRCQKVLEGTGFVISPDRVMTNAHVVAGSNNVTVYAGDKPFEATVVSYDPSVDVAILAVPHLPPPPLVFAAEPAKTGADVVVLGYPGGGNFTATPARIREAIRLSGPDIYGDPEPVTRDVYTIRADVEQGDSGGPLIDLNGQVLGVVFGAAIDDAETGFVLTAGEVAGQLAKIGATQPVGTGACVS
Mtb FBA inh conf: Mtb FBA inhibition, confirmed. shares compounds with FBA Mtb inh. purified M. tuberculosis FBA, fluorescence read-out. inhibition, % at 1 µM. 5,600 tested, 78% active;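 note: 0% = vehicle wells and 100% = reference inhibitor wells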
GDH-TPI counter-2: GDH-TPI inhibition counter-screen for FBA inhibitors; 5,600 tested, 81% active; GDH-TPI coupled enzyme counterscreen, fluorescence; shares compounds with FBA Mtb inh; AID 652141; inhibition, % at 1 µM; in the data active = inhibition above about 10%
An asterisk follows results filed as active; ? = inconclusive; nt = not tested or not shown; + = active, no number. Cut-off read from the data, not from the text of the source, unless noted: active = inhibition above about 27%; inactive = the rest.

SMILES | Mtb UGM inh | Mtb bLac sens | GDH-TPI counter-1 | FBA Mtb inh | Rv3671c inh | Mtb FBA inh conf | GDH-TPI counter-2
Nc1c(C(=O)NCC2CCCO2)c2nc3ccccc3nc2n1-c1ccccc1 (stereo not given) | 0 | 15 | 8 | 108* | 6 | 87* | 73*
COc1ccc2c(CC(=O)Nc3ccc4nc(N5CCOCC5)sc4c3)coc2c1 | nt | nt | -3 | -4 | nt | nt | nt
Cc1ccccc1OCC(=O)Nc1ccc([N+](=O)[O-])cc1 | -1 | 1 | 15 | 4 | 0 | nt | nt
COc1ccc(-c2oc3ccccc3c2C(=O)OCc2ccccc2OC)cc1 | -1 | 10 | 31* | 73* | -21 | -7 | -8
COc1ccc(-n2nc(C(=O)Nc3nc4ccc(OC)cc4s3)c3ccccc3c2=O)cc1 | 1 | 8 | 17 | 1 | -10 | nt | nt
Cc1cc(C)c2cc(C#N)c(NCCCNC(=O)c3cccnc3)nc2c1 | nt | nt | 10 | 47* | nt | 32* | 30*
Cc1cccc2cc(C#N)c(NCCNC(=O)c3ccccc3)nc12 | nt | nt | 13 | 40* | nt | + | +
CCN(CC)CCCNc1nc(C)cc(COC)c1C#N | 1 | -9 | 6 | 76* | 3 | 114* | 103*
Oc1ccc(Br)cc1-c1ccnn1-c1ccccc1 | 2 | 1 | 9 | 3 | -12 | nt | nt
CC(=O)Nc1cncc(-c2cccc(C(=O)N(C)C)c2)n1 | nt | nt | 12 | 3 | nt | nt | nt
COc1ccc(-c2cc(C(=O)NCCCN3CCOCC3)c3cc(C(C)C)ccc3n2)cc1 | 1 | 14 | 7 | 70* | 7 | + | 141*
Cc1c(/C=C/C(=O)c2ccc(C(C)C)cc2)cnn1C | -1 | -2 | 22 | 7 | -1 | nt | nt
Cn1c2ccccc2c2c(C(=O)NCc3ccco3)cn(C3CCCCC3)c(=O)c21 | -2 | 48 | 12 | 11 | 1 | nt | nt
Cc1ccc(NC2c3ccccc3C(=O)N2c2cccnc2)cc1 (stereo not given) | -2 | -2 | 12 | 12 | -2 | nt | nt
COc1ccc(Cn2c(O)c(/C=N/NC(=O)c3ccccc3O)c(=O)[nH]c2=O)cc1 | 0 | 3 | 27 | 10 | -13 | nt | nt
COc1ccc(CNC(=O)CCC2N=C3c4ccccc4N=C(SCC(=O)NCC4CCCO4)N3C2=O)cc1 (stereo not given) | 2 | -7 | 18 | 6 | -12 | nt | nt
CCOc1ccc2oc(C(=O)OCC(=O)NC(=O)NC)c(C)c2c1 | -1 | 7 | 16 | 8 | -1 | nt | nt
c1cc(-c2cc3nc(NCC4CC4)ccn3n2)ccc1OCCN1CCOCC1 | nt | nt | -2 | 37* | nt | 69* | 72*
CCOC(=O)C1CCN(C(=O)Nc2ccc3nccnc3c2)CC1 | 4 | -10 | 19 | 37* | 1 | 57* | 38*
O=c1oc2c(CN3CCOCC3)c(O)c(Cl)cc2c2c1CCC2 | nt | nt | 16 | nt | nt | nt | nt
O=C(CCc1ccc(O)cc1)NN=Cc1ccc2c(c1)OCO2 | nt | nt | 12 | -3 | nt | nt | nt
COCCCNC(=O)CCc1c(C)nc2c(c(C)nn2-c2ccc(C)cc2)c1C | -3 | 1 | 7 | 56* | nt | 71* | 77*
COc1cc2cc(CN(Cc3nnnn3Cc3ccccc3)CC3CCCO3)c(=O)[nH]c2cc1OC (stereo not given) | nt | nt | 0 | 35* | nt | 136* | 144*
Cc1ccc(-n2c(N)c(C#N)c(-c3ccc(Cl)cc3)c(C#N)c2=O)cc1 | 1 | -5 | 15 | 4 | -5 | nt | nt
c1ccc(-c2cn3c(n2)-c2ccccc2C3)cc1 | 0 | 0 | -1 | 48* | -6 | 132* | 106*
SMILES | Mtb UGM inh | Mtb bLac sens | GDH-TPI counter-1 | FBA Mtb inh | Rv3671c inh | Mtb FBA inh conf | GDH-TPI counter-2
Cc1cc(OC(C)C(=O)N[C@H](C(=O)O)c2ccccc2)c2c3c(c(=O)oc2c1)CCC3 (stereo not given in full) | 0 | -8 | 3 | 108* | 5 | 144* | 105*
Cn1nc(C(=O)OCC(=O)Nc2ccc(SC(F)F)cc2)c2ccccc2c1=O | 2 | -8 | 0 | 0 | -11 | nt | nt
CC1CCCN(Cc2csc(N)n2)C1 (stereo not given) | 0 | 2 | -2 | 1 | 9 | nt | nt
CCOc1ccc2[nH]c3c(NCCO)ncnc3c2c1 | 1 | 1 | 1 | 78* | nt | 45* | 43*
CCOC(=O)C(C)(C)Oc1ccc(Cl)cc1 | 0 | -7 | 9 | 4 | 6 | nt | nt
C=CCOc1ccc(C2C(C#N)=C(N)N(Nc3ccccc3)C3=C2C(=O)CCC3)cc1OC (stereo not given) | 2 | 89 | 10 | 29* | -8 | 124* | 91*
O=C(CSc1nc2scc(-c3ccccc3)c2c(=O)[nH]1)N1CCOCC1 | -2 | 3 | 0 | -1 | -1 | nt | nt
NC(=O)c1nc(-c2ccccc2)c(-c2ccccc2)[nH]c1=O | 2 | -6 | 13 | 67* | -1 | 37* | 22*
CCCCn1nc2cc(C(=O)NCC34CC5CC(CC(C5)C3)C4)ccc2c1OC | 0 | 74 | 8 | 31* | 3 | 57* | 43*
CNc1ccccc1C(=O)OCC(=O)N(CCOC)c1c(N)n(CC(C)C)c(=O)[nH]c1=O | 2 | -5 | 10 | 92* | 6 | + | +
CCc1ccc(NC(=O)NNC(=O)c2ccc3ccccc3c2O)cc1 | 1 | 7 | 18 | 36* | nt | + | 190*
CC(Oc1ccc2c(c1)c1ccnc3c4ccccc4c(=O)n2c13)C(=O)NCCN1CCOCC1 (stereo not given) | 3 | 70 | 15 | 44* | -8 | 136* | 117*
Nc1nc(N)c2cc(Sc3ccc4ccccc4c3)ccc2n1 | 0 | 99 | 6 | 9 | 34 | nt | nt
COc1ccc(-c2nc3ccccc3s2)cc1NC(C)=O | 0 | -6 | 39* | 73* | 4 | 138* | 118*
O=[N+]([O-])c1ccc2c(c1)nc1n2CCSC1 | -1 | -1 | 14 | 35* | 1 | 6 | -6
Cc1cccn2c(=O)c3cc(C(=O)N4COCC4(C)C)sc3nc12 | 3 | 1 | -8 | 44* | -6 | 191* | 149*
Cc1c(C(=O)Nc2c(F)cc(F)cc2Br)sc2ncn(CC(=O)N3CCCC3)c(=O)c12 | 0 | -1 | 11 | -1 | 7 | nt | nt
CCOc1ccc2nc(NCCNC(=O)C(C)C)c(C)cc2c1 | 1 | -2 | 22 | 35* | -1 | 86* | 66*
Cc1ccc(NC(=O)/C(=C\c2ccc([N+](=O)[O-])cc2)NC(=O)c2ccccc2)cc1 | -1 | 65 | 20 | -4 | -28 | nt | nt
Cc1nnc(NC(=O)C(C)Sc2nnc(-c3ccco3)n2C(C)C)s1 (stereo not given) | 3 | 4 | 16 | -6 | 8 | nt | nt
CCOC(=O)C1=C(C)NC(=O)NC1c1cn(-c2ccccc2)nc1-c1cccs1 (stereo not given) | -1 | 6 | -9 | 3 | -1 | nt | nt

Assay outcomes as filed in PubChem.
